Screen size: about 2,200 compounds; about 530 (24%) were called active. Only a sample is shown. Potency and affinity values are given separately. A number with no mark means an inactive call.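 How the source made its calls: active means inhibition above a set limit at one or more concentrations of the dose series; inactive means inhibition under that limit at every dose.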
Assay: S. Typhimurium nonspecific reporter signal inhibition – Salmonella Typhimurium, GFP fluorescence, counter-screen for PhoP regulon inhibitor project, dose response (AID 2401);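 further: S. typhimurium with Mg-insensitive nmpC-GFP reporter grown at 10 µM Mg2+; drop in reporter fluorescence reflects general culture growth inhibition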
Conditions: 4 h; series mostly up to 150 µM; inhibition: at the top concentration

SMILES | inhibition
CCOC(=O)C1=C(C)NC(SCc2cc(=O)[nH][nH]2)=C(C#N)C1c1cccs1 (stereo not given) | -5.57%
COc1ccc(C2CC(c3ccccc3)=NN2C(=O)COC(=O)c2cccnc2)cc1 (stereo not given) | -24%
O=C(CN1C(=O)COc2ccccc21)Nc1ccc(F)cc1 | -5.72%
CCCCn1c(NCCO)nc2ccccc21 | -5.95%
Brc1ccc2nc3c(n2c1)CCCC3 | 18.8%
CCCCn1c(=N)n(CC(=O)C(C)(C)C)c2ccccc21 | -16.4%
Cc1ccc(O)c(-c2cc(-c3ccccc3C)[nH]n2)c1 | 20.4%
COC(=O)c1c(C)[nH]c(C(C)=O)c1C | -11.6%
CCN(CC(=O)Nc1ccc(N2CCOCC2)cc1)Cc1nc2ccccc2c(=O)[nH]1 | -1.68%
O=C(Cn1nc(Cl)nc1Cl)c1ccc2c(c1)OCCO2 | -12.9%
COc1ccc(Nc2ccc3c(c2)=NC2(CCCCC2)[N+]=3[O-])cc1 | -31.7%
CCOC(=O)N1CCN(C(=O)C(NC(=O)c2ccc(CC)cc2)C(C)C)CC1 (stereo not given) | -17.5%
CC(C)CCNC(=O)C(c1ccco1)N(Cc1ccc(F)cc1)C(=O)c1snc(C(N)=O)c1N (stereo not given) | -10.9%
O=C1c2ccccc2-c2onc3ccc(NCc4ccco4)c1c23 | 19.4%
CCOC(=O)c1c(C)[nH]c(C)c1C(=O)COC(=O)/C=C/c1cccc(F)c1 | -31.3%
COC(=O)c1ccccc1NC(=O)CS(=O)(=O)Cc1nc(-c2ccc(C)cc2)oc1C | -9.73%
Cc1ccc(CNC(=O)c2cccc(S(C)(=O)=O)c2)cc1 | -21.4%
CCOC(=O)CC(=O)CSc1nc2c(c(C)c1C#N)CCC2 | -22.8%
CCn1c(SCc2nc3scc(-c4ccccc4)c3c(=O)[nH]2)nnc1-c1cccs1 | 27.8%
CN1c2ccccc2C(C)(C)[C@]12C=Cc1cc(O)ccc1O2 | 2.19%

Reference: PubChem BioAssay AID2401 (Southern Research Specialized Biocontainment Screening …, 2010)
